Measurements published in PubChem BioAssay.
Activity calls are given as the source filed them.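 The calls were made as follows, unless noted: active = inhibition above 20% together with a positive visual image hit; inconclusive = visual image hit but inhibition not above 20%; inactive = no visual image hit.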

assay: inhibitors of TNFa-induced NFkB p65 translocation, primary screen, imaging, HUVEC, MLSMR starter and 10KST1 sets (AID 438); conditions: HUVEC TNFa-induced p65 nuclear translocation; cell count: measured here: nuclei count (cytotoxicity indicator), at 2.08 µM; inhibition: at 2 µM, stronger effect = higher value, 0% TNFa-plus-vehicle, 100% no-TNFa wells;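 also: compound added about 3h40 before a 20 min TNFalpha stimulation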;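 as to inhibition: signal is the nuclear over cytoplasmic p65 intensity ratio per well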

Row | SMILES | inhibition | cell count
1 | CC(c1ccco1)N(C(=O)COc1ccc(Cl)cc1Cl)c1ccccn1 (stereo not given) | 2.4% (inactive) | 720
2 | O=S(=O)(c1ccc(OCC(O)CN2CCC(Cc3ccccc3)CC2)cc1)N1CCOCC1 (stereo not given) | 4.8% (inactive) | 730
3 | Cc1nc(SCC(=O)NCc2ccco2)c2c(C)c(C)sc2n1 | -4% (inactive) | 709
4 | CC(C)(C)n1ncc2c(=O)n(CC(=O)NCc3ccco3)cnc21 | 4.8% (inactive) | 421
5 | Cc1cccn2c(=O)c3cc(C#N)c(=NC(=O)c4cccnc4)n(CC4CCCO4)c3nc12 (stereo not given) | -2.8% (inactive) | 852
6 | CCOC(=O)CS(=O)(=O)c1nc(-c2ccccc2)cc(C(F)(F)F)n1 | 2.8% (inactive) | 380
7 | CCOC(=O)c1ccc(NC2OC(=O)c3ccccc32)cc1 (stereo not given) | -54.1% (inactive) | 605
8 | CC(C)C(=O)Nc1cccc(NC(=O)c2cccnc2)c1 | 7.2% (inactive) | 311
9 | Cc1ccc(C)n1NC(=O)c1ccco1 | -4.7% (inactive) | 692
10 | CCCN1CCN(CCCNC(=O)Cn2nc(-c3ccc(Cl)cc3)ccc2=O)CC1 | 13.6% (inactive) | 514
11 | Cc1cccc(-n2c(Cc3cc(=O)[nH]c(=O)[nH]3)nnc2SCC(=O)NCc2ccco2)c1 | -4% (inactive) | 400
12 | COc1ccc(CN2C(=O)c3cccnc3C2Nc2cc(Cl)ccc2OC)cc1 (stereo not given) | 3% (inactive) | 482
13 | CS(=O)(=O)N(CC(=O)O)c1cccc(Cl)c1 | 9.8% (inactive) | 358
14 | O=C(Nc1ccccc1C(=O)N1CCCCCC1)c1cccc(S(=O)(=O)N2CCOCC2)c1 | -6.5% (inactive) | 492
15 | COC(=O)c1ccc(CSc2nc3c(cnn3-c3ccc(C)c(C)c3)c(=O)[nH]2)o1 | 9.3% (inactive) | 433
16 | CCn1nnnc1SCC(=O)Nc1nnc(C(C)C)s1 | -3% (inactive) | 324
17 | COCCNC(=O)CN(C)S(=O)(=O)c1ccc2c(c1)OCCO2 | -12.1% (inactive) | 577
18 | Cc1nc(C)c(C(=O)OCC(=O)N2CCN(c3ccccc3)CC2)s1 | -4.8% (inactive) | 700
19 | CCOC(=O)CNc1ccc2c(c1)OCO2 | -7.7% (inactive) | 368
20 | Cc1ccc(S(=O)(=O)N(CC(=O)N2CCOCC2)CC(=O)N2CCOCC2)cc1 | -9% (inactive) | 676

Row | SMILES | inhibition | cell count
21 | Cc1cc(Cl)ccc1OCCCC(=O)N1CCOCC1 | -1.5% (inactive) | 571
22 | CCC1(CC)NC(=O)NC1=O | 2.2% (inactive) | 665
23 | CC(=O)N1C(=O)C2(Nc3ccccc3N2)c2ccccc21 | -4.3% (inactive) | 406
24 | CC1(C)OC(=O)C(=CNc2ccccc2)C(=O)O1 | 9.4% (inactive) | 548
25 | C=CCn1c(C)cc(C(=O)CSc2nc3ccccc3c(=O)[nH]2)c1C | -0.8% (inactive) | 278
26 | CCOC(=O)N1CCN(C(=O)CCc2c(C)nc3c(c(C)nn3-c3ccc(C)c(C)c3)c2C)CC1 | 0.9% (inactive) | 653
27 | CSc1ccccc1NC(=O)CN(Cc1ccccc1)S(C)(=O)=O | -15.1% (inactive) | 768
28 | CCOC(=O)c1[nH]c(C)c(C(=O)Nc2ccc(C)c(Cl)c2)c1C | 0.3% (inactive) | 661
29 | CC(=O)NC1=NC(=O)/C(=C/N2CCCCC2)S1 | -4.7% (inactive) | 391
30 | COc1ccccc1C1C(C(C)=O)=C(O)C(=O)N1CCc1ccccc1 (stereo not given) | 9.5% (inactive) | 373
31 | CCCn1c2c(c(O)c(C(=O)Nc3ccc(C)cn3)c1=O)CCCC2 | 9.8% (inactive) | 483
32 | O=c1oc2ccccc2n1CCc1ccccc1 | -4.6% (inactive) | 470
33 | Cc1ccc(-n2nc(-c3cccs3)cc2C(=O)NCC2CCCO2)c(C)c1 (stereo not given) | -1.7% (inactive) | 490
34 | CC1(C)CC(=O)c2c(O)cc(O)cc2O1 | -15.6% (inactive) | 652
35 | CCOC(=O)C1C(=O)OC(C)(C)C1C(C)C(=O)c1ccc(OC)cc1 (stereo not given) | -6.4% (inactive) | 605
36 | N#CCSc1nc(-c2ccccc2)cs1 | 5% (inactive) | 371
37 | CCCOc1ccc([C@@H]2C3CN(C(=O)OCC)CC=C3C(C#N)=C(N)C2(C#N)C#N)cc1OC (stereo not given in full) | -23.3% (inactive) | 743
38 | O=C(CSc1nc(C2CCCCC2)n(-c2ccccc2)n1)NCCN1C(=O)CSC1=O | -5.9% (inactive) | 382
39 | CC(=O)OCC(=O)c1ccc2ccn(C(C)=O)c2c1 | 1.6% (inactive) | 544
40 | CS(=O)(=O)Nc1ccc(C(=O)NCCc2ccccc2)cc1 | -2% (inactive) | 342

assay: inhibitors of mutant huntingtin aggregation, primary screen, imaging, exon1htt(103Q)mCFP cells, high-content imaging (AID 483;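 active = visual image review flags a hit and inhibition of aggregation exceeds 20%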;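 also: compound exposure lasted 3 days before fixation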;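 as to nuclei count: percent of the per-plate median nuclei count of sample wells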); conditions: exon1htt(103Q)mCFP cell line, aggregate imaging, at 2 µM; inhibition of aggregation: stronger effect = higher value; nuclei count: measured here: cell count, toxicity

Row | SMILES | inhibition of aggregation | nuclei count [%]
41 | CC(c1ccco1)N(C(=O)COc1ccc(Cl)cc1Cl)c1ccccn1 (stereo not given) | -4.8% (inactive) | 96
42 | O=S(=O)(c1ccc(OCC(O)CN2CCC(Cc3ccccc3)CC2)cc1)N1CCOCC1 (stereo not given) | -9.9% (inactive) | 120
43 | Cc1nc(SCC(=O)NCc2ccco2)c2c(C)c(C)sc2n1 | 15.2% (inactive) | 85.7
44 | CC(C)(C)n1ncc2c(=O)n(CC(=O)NCc3ccco3)cnc21 | -12.5% (inactive) | 104
45 | Cc1cccn2c(=O)c3cc(C#N)c(=NC(=O)c4cccnc4)n(CC4CCCO4)c3nc12 (stereo not given) | -7.5% (inactive) | 105
46 | CCOC(=O)CS(=O)(=O)c1nc(-c2ccccc2)cc(C(F)(F)F)n1 | -12.2% (inactive) | 102
47 | CCOC(=O)c1ccc(NC2OC(=O)c3ccccc32)cc1 (stereo not given) | 6.4% (inactive) | 106
48 | CC(C)C(=O)Nc1cccc(NC(=O)c2cccnc2)c1 | -20.9% (inactive) | 95.6
49 | Cc1ccc(C)n1NC(=O)c1ccco1 | 0% (inactive) | 94.1
50 | CCCN1CCN(CCCNC(=O)Cn2nc(-c3ccc(Cl)cc3)ccc2=O)CC1 | 0.1% (inactive) | 106
51 | Cc1cccc(-n2c(Cc3cc(=O)[nH]c(=O)[nH]3)nnc2SCC(=O)NCc2ccco2)c1 | -21.7% (inactive) | 90
52 | COc1ccc(CN2C(=O)c3cccnc3C2Nc2cc(Cl)ccc2OC)cc1 (stereo not given) | 0.1% (inactive) | 105
53 | CS(=O)(=O)N(CC(=O)O)c1cccc(Cl)c1 | -14.9% (inactive) | 106
54 | O=C(Nc1ccccc1C(=O)N1CCCCCC1)c1cccc(S(=O)(=O)N2CCOCC2)c1 | -11.4% (inactive) | 74.5
55 | COC(=O)c1ccc(CSc2nc3c(cnn3-c3ccc(C)c(C)c3)c(=O)[nH]2)o1 | 2.1% (inactive) | 98.4
56 | CCn1nnnc1SCC(=O)Nc1nnc(C(C)C)s1 | 21.9% (inactive) | 96.2
57 | COCCNC(=O)CN(C)S(=O)(=O)c1ccc2c(c1)OCCO2 | -1.9% (inactive) | 101
58 | Cc1nc(C)c(C(=O)OCC(=O)N2CCN(c3ccccc3)CC2)s1 | -3.6% (inactive) | 99.4
59 | CCOC(=O)CNc1ccc2c(c1)OCO2 | 8.3% (inactive) | 99.8
60 | Cc1ccc(S(=O)(=O)N(CC(=O)N2CCOCC2)CC(=O)N2CCOCC2)cc1 | -5.6% (inactive) | 108

Row | SMILES | inhibition of aggregation | nuclei count [%]
61 | Cc1cc(Cl)ccc1OCCCC(=O)N1CCOCC1 | -0.1% (inactive) | 94.9
62 | CCC1(CC)NC(=O)NC1=O | -5.3% (inactive) | 89.9
63 | CC(=O)N1C(=O)C2(Nc3ccccc3N2)c2ccccc21 | 6.4% (inactive) | 108
64 | CC1(C)OC(=O)C(=CNc2ccccc2)C(=O)O1 | -4.1% (inactive) | 108
65 | C=CCn1c(C)cc(C(=O)CSc2nc3ccccc3c(=O)[nH]2)c1C | 11.4% (inactive) | 92
66 | CCOC(=O)N1CCN(C(=O)CCc2c(C)nc3c(c(C)nn3-c3ccc(C)c(C)c3)c2C)CC1 | -9.9% (inactive) | 100
67 | CSc1ccccc1NC(=O)CN(Cc1ccccc1)S(C)(=O)=O | -4.2% (inactive) | 115
68 | CCOC(=O)c1[nH]c(C)c(C(=O)Nc2ccc(C)c(Cl)c2)c1C | -3.4% (inactive) | 97.4
69 | CC(=O)NC1=NC(=O)/C(=C/N2CCCCC2)S1 | 1.3% (inactive) | 105
70 | COc1ccccc1C1C(C(C)=O)=C(O)C(=O)N1CCc1ccccc1 (stereo not given) | -6.3% (inactive) | 105
71 | CCCn1c2c(c(O)c(C(=O)Nc3ccc(C)cn3)c1=O)CCCC2 | -6.3% (inactive) | 96.3
72 | O=c1oc2ccccc2n1CCc1ccccc1 | 0% (inactive) | 88.3
73 | Cc1ccc(-n2nc(-c3cccs3)cc2C(=O)NCC2CCCO2)c(C)c1 (stereo not given) | -12.1% (inactive) | 15.1
74 | CC1(C)CC(=O)c2c(O)cc(O)cc2O1 | -5.4% (inactive) | 83.3
75 | CCOC(=O)C1C(=O)OC(C)(C)C1C(C)C(=O)c1ccc(OC)cc1 (stereo not given) | -4.2% (inactive) | 42.1
76 | N#CCSc1nc(-c2ccccc2)cs1 | 1.3% (inactive) | 103
77 | CCCOc1ccc([C@@H]2C3CN(C(=O)OCC)CC=C3C(C#N)=C(N)C2(C#N)C#N)cc1OC (stereo not given in full) | 14.7% (inactive) | 102
78 | O=C(CSc1nc(C2CCCCC2)n(-c2ccccc2)n1)NCCN1C(=O)CSC1=O | 8% (inactive) | 112
79 | CC(=O)OCC(=O)c1ccc2ccn(C(C)=O)c2c1 | -17.9% (inactive) | 102
80 | CS(=O)(=O)Nc1ccc(C(=O)NCCc2ccccc2)cc1 | -9.2% (inactive) | 108
